Results taken from PubChem BioAssay (NCI).
About 79,000 compounds went through this panel and 15% of them were active in at least one assay; those are over-represented in the sample as a whole. A number with no mark means an inactive call. The source made the active and inactive calls. No stated cut-off is given here; in the data, active means growth inhibition above about 70%; inactive means the rest.

Experiment: NCI Yeast Anticancer Drug Screen. Data for the wt2 strain (AID 169);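 further: 0% = growth of vehicle-treated yeast cultures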
Details: S. cerevisiae wt2 strain growth inhibition, active compounds read high
Experimental: Growth inhibition of yeast strains with defined genetic alterations is measured as a screen for potential anti-cancer activity. Selected strains with alterations in DNA damage repair or cell cycle control were exposed to compounds and growth inhibition was measured relative to vehicle treated controls. The strain used in this assay is wt2

Q: With `NCC(O)CSCc1ccc(Cl)cc1` (stereo not given) as the compound, how does the growth inhibition (at 1.2 µM) read?
A: -6%

Q: And the growth inhibition (at 3.7 µM)?
A: -9%

Q: And the growth inhibition (at 11.0 µM)?
A: -4%

Q: And the growth inhibition (at 33.0 µM)?
A: 1%

Q: And the growth inhibition (at 100.0 µM)?
A: -8%

Q: With `Cc1ccc(P(c2ccc(C)cc2)c2ccc(C)cc2)cc1` as the compound, how does the growth inhibition (at 1.2 µM) read?
A: -17%

Q: And the growth inhibition (at 3.7 µM)?
A: -15%

Q: And the growth inhibition (at 11.0 µM)?
A: -15%

Q: What about the growth inhibition (at 33.0 µM) of the same compound?
A: 5%

Q: And the growth inhibition (at 100.0 µM)?
A: 13%

Q: Which growth inhibition (at 1.2 µM) does the source give for `CC[C@]1(O)C[C@H]2CN(CCc3c([nH]c4ccccc34)[C@@](C(=O)OC)(c3cc4c(cc3OC)N(C)[C@H]3[C@@](O)(C(=O)OC)[C@H](OC(C)=O)[C@]5(CC)C=CCN6CC[C@]43[C@@H]65)C2)C1` here?
A: -1%

Q: What about the growth inhibition (at 3.7 µM) of the same compound?
A: 0%

Q: And the growth inhibition (at 11.0 µM)?
A: -3%

Q: What about the growth inhibition (at 33.0 µM) of the same compound?
A: -3%

Q: And the growth inhibition (at 100.0 µM)?
A: -4%

Q: With `CCC1SC(=S)N(c2ccc(Cl)cc2)C1=O` (stereo not given) as the compound, how does the growth inhibition (at 1.2 µM) read?
A: -5%

Q: What about the growth inhibition (at 3.7 µM) of the same compound?
A: 1%

Q: And the growth inhibition (at 11.0 µM)?
A: 20%

Q: And the growth inhibition (at 33.0 µM)?
A: 65%

Q: What about the growth inhibition (at 100.0 µM) of the same compound?
A: 92% (active)

Q: What does the source list for `O=S(=O)(O)c1ccc2c(N=Nc3c(O)ccc4ccccc34)cccc2c1`?
A: growth inhibition (at 1.2 µM): -1%; growth inhibition (at 3.7 µM): 0%; growth inhibition (at 11.0 µM): 13%; growth inhibition (at 33.0 µM): 37%; growth inhibition (at 100.0 µM): 74% (active)

Q: What does the source list for `CN(C)N=Nc1ccc(NC=O)cc1`?
A: growth inhibition (at 1.2 µM): 18%; growth inhibition (at 3.7 µM): 9%; growth inhibition (at 11.0 µM): 14%; growth inhibition (at 33.0 µM): 96% (active); growth inhibition (at 100.0 µM): 99% (active)

Q: For `O=c1[nH]c(=O)n(CCCO)cc1F`, which growth inhibition (at 1.2 µM) is on record?
A: 3%

Q: And the growth inhibition (at 3.7 µM)?
A: -6%

Q: What about the growth inhibition (at 11.0 µM) of the same compound?
A: -14%

Q: And the growth inhibition (at 33.0 µM)?
A: -22%

Q: What about the growth inhibition (at 100.0 µM) of the same compound?
A: -18%

Q: Which results are given for `O=C(Nn1c(-c2ccccc2)nc2ccccc2c1=O)c1ccc(Cl)cc1`?
A: growth inhibition (at 1.2 µM): 5%; growth inhibition (at 3.7 µM): 6%; growth inhibition (at 11.0 µM): 5%; growth inhibition (at 33.0 µM): 51%; growth inhibition (at 100.0 µM): 95% (active)
